High-throughput results as filed in PubChem.
GLD-1 TGE inh = GLD-1-TGE RNA interaction inhibition (C. elegans); inhibition, % at 5.96 µM; purified GLD-1 + fluorescein TGE RNA, fluorescence polarization; Q17339; hit rate 0.44% among 320,000;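 active means percent inhibition above a per-plate cutoff, the plate mean of test compounds plus 3 SD, cut at about 30% in these data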
Keap1 Nrf2 FP = Keap1-Nrf2 (human) interaction inhibition | Q14145 | AID 504523 | hit rate 0.15% among 340,000 | Keap1 Kelch-Nrf2 peptide fluorescence polarization, 1536-well | inhibition, % at 9.4 µM; in the data active means inhibition above about 12%;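 further: human Keap1 Kelch domain with fluorescein labeled Nrf2 9mer peptide probe; higher means more block of Keap1 binding to Nrf2 peptide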
EBV gp42 block = blocks Epstein-Barr virus glycoprotein 42 binding; Q1HVG2; Fluorescence polarization binding assay, mP read-out; inhibition, % (tested at 21.74 µM); hit rate 0.42% among 220,000; AID 1085; in the data active means inhibition above about 50%
C-LANA FP = inhibitors of KSHV LANA C-terminal domain DNA binding. MBP-C-LANA/FAM-LBS DNA binding, fluorescence polarization. inhibition, % at 9 µM. hit rate 0.078% among 340,000;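 active means highest replicate inhibition at or above 60% at 9 µM, even if other replicates fall short; inactive means all replicates below 60% inhibition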
LANA-H2B inh = blocks KSHV LANA binding to histone H2A/H2B; Q9QR71; cell-free LANA-H2A/H2B peptide, fluorescence polarization; inhibition, % (no concentration beside the values); hit rate 0.6% among 320,000; in the data active means inhibition mostly above about 10%, no sharp cut-off; inactive means mostly below about 6.7%
E coli Lon inh = inhibitors of E. coli Lon protease; P0A9M0; purified E. coli Lon protease, fluorescence polarization; inhibition, % at 7.94 µM; hit rate 0.42% among 360,000; AID 602123; in the data active means inhibition above about 13%, passing the limit was not always enough
Target sequence (P0A9M0 whole entry, looked up): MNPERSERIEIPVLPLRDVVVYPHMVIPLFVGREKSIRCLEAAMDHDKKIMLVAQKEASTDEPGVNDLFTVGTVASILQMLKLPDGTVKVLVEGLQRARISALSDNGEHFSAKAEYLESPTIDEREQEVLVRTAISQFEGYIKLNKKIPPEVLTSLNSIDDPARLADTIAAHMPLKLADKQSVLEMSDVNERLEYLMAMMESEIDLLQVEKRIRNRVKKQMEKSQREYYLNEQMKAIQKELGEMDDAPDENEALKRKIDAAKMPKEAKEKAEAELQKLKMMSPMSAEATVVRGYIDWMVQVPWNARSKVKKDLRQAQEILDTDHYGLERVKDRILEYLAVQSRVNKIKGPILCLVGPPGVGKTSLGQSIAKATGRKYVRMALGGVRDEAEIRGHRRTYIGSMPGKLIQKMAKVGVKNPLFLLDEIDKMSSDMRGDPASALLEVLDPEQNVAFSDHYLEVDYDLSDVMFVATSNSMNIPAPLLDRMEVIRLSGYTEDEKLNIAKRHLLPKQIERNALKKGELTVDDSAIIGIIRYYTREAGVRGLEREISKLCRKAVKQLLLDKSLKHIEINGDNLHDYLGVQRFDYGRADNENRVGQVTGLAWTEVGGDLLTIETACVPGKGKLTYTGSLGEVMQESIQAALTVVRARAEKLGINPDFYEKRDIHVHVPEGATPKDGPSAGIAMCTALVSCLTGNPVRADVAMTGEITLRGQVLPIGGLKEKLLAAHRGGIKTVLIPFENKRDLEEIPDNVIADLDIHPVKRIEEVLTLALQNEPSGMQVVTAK
Keap1 TSA = Keap1 (human) Kelch domain binding | shares compounds with Keap1 Nrf2 FP | Keap1 Kelch thermal shift, delta Tm; active compounds read high | max delta Tm, degrees C | hit rate 8% among 400; in the data active means max delta Tm above about 0.48 degrees C
Sypro dye melt = counter-screen for Keap1 thermal shift hits: dye-only artifacts; AID 651858; shares compounds with Keap1 Nrf2 FP; 140 tested, under 10 active; delta Tm, degrees C (test concentration not listed); Sypro Orange dye-only thermal melt, no protein, delta Tm; top dose 26 µM;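 active means at highest dose tested, delta Tm positive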
E coli Lon conf = confirmation of E. coli Lon protease inhibitors; shares compounds with E coli Lon inh; purified E. coli Lon, fluorescence polarization; inhibition, % at 7.94 µM; hit rate 31% among 1,400; in the data active means inhibition above about 16%
Hits are given with their value; – = inactive; · = no result given; + = active, no number. An excerpt weighted towards active compounds, which were near 1.5% of everything screened.

SMILES | GLD-1 TGE inh | Keap1 Nrf2 FP | EBV gp42 block | C-LANA FP | LANA-H2B inh | E coli Lon inh | Keap1 TSA | E coli Lon conf | others
Cc1ccccc1NS(=O)(=O)c1ccc(NS(=O)(=O)c2cccs2)cc1 | – | – | · | – | – | – | · | ·
CCc1ccc(-c2cnc3nc[nH]c(=O)c3n2)cc1 | – | – | · | – | – | – | · | ·
COC(=O)c1ccc(Cn2c(C)c(C(=O)NCc3ccc(Cl)c(Cl)c3)sc2=O)o1 | · | · | · | · | · | – | · | ·
C[C@H](CO)NC(=O)[C@@H]1C[C@H]1[C@@H](NP(=O)(c1ccccc1)c1ccccc1)c1ccccc1 | – | – | – | – | – | – | · | ·
NS(=O)(=O)c1cc(C(=O)NC2CCSc3ccccc32)ccc1Cl (stereo unspecified) | – | 20.4 | · | 90.3 | – | 17.6 | – | 16.9 | Sypro dye melt=–
CN(Cc1ccccc1)C(=O)COC(=O)COc1ccc(C#N)cc1 | – | – | · | – | – | – | · | ·
COc1ccc(C2OC34CCCCC3C(C#N)(C#N)C2(C#N)C(=N)O4)cc1 (stereo unspecified) | 101.1 | 22.1 | – | – | – | 33.9 | – | 34.2 | Sypro dye melt=–
CCOC(=O)c1ccc2ncc(C(=O)OCC)c(NCCN(C)C)c2c1 | – | 13.9 | · | – | – | 22.3 | – | – | Sypro dye melt=–
Cc1cccc(N2C(=O)c3cccc4c(N(C)CCO)ccc(c34)C2=O)c1 | 175.6 | 12.4 | 157.4 | 67.7 | 19.7 | 175.1 | – | 144.3
CC(=O)CC(=O)NC1CCc2ccccc21 (stereo unspecified) | · | – | · | – | · | – | · | ·
CCCCC1=CC2=CC(=O)C(C)(OC(=O)CC)C(=O)C2=CN1C(CO)CO (stereo unspecified) | – | – | – | – | – | – | · | ·
CCc1nc2c(OCc3cc(Cl)cc(Cl)c3)cccn2c1N(C)C(=O)c1cccc(OC)c1 | · | · | · | · | · | – | · | ·
CCc1ccc[n+](-c2[nH]c(=O)sc2/C=N/NC([S-])=Nc2ccccc2)c1 | 108.2 | 49.4 | 66.0 | 89.3 | – | 104.8 | – | 129.5 | Sypro dye melt=–
c1ccc2[nH]c3cc4ncnc4cc3nc2c1 | + | 35.0 | + | 74.7 | 26.4 | 153.4 | – | +
Nc1cccc(N2C(=O)c3cccc4c(N)ccc(c34)C2=O)c1 | 195.2 | 17.2 | · | 87.9 | 25.7 | + | – | +
O=c1[nH]c(-[n+]2ccccc2)c(/C=N/NC([S-])=Nc2ccccc2)s1 | 142.8 | 17.0 | – | – | – | 94.1 | – | –
Cc1cccc(NS(=O)(=O)c2ccc(C)c(C(=O)NC3CCN(Cc4ccccc4)CC3)c2)c1 | · | – | · | – | · | – | · | ·
c1csc(-c2ccc3nncn3c2)c1 | · | · | · | · | · | – | · | ·
CCC1OC23CCCCC2C(C#N)(C(=N)O3)C1(C#N)C#N (stereo unspecified) | 57.0 | 27.5 | – | – | – | 28.4 | – | – | Sypro dye melt=–
O=C(CSc1ncccn1)N/N=C/c1ccccc1[N+](=O)[O-] | – | – | – | – | – | – | · | ·
O=C(Cn1cc(C(F)(F)F)ccc1=O)N1CCCc2ccccc21 | – | – | · | – | – | – | · | ·
COc1ccc(N=Nc2nc3ccc(Br)cc3n2C)cc1 | 176.1 | 47.8 | 51.1 | 69.8 | 88.3 | + | – | 91.7
CCc1nnc(NC(=O)C2=CCN(S(=O)(=O)c3ccccc3)CC2)s1 | – | – | – | – | – | – | · | ·
O=C(OC1CC2CC1[C@H]1CCCCN1C2=O)N1CCCCC1 (stereo partly specified) | · | · | · | · | · | – | · | ·
Cc1cccc(N2C(=O)c3cccc4c(N)ccc(c34)C2=O)c1 | + | 74.6 | · | 135.1 | 61.1 | + | – | + | Sypro dye melt=–
SMILES | GLD-1 TGE inh | Keap1 Nrf2 FP | EBV gp42 block | C-LANA FP | LANA-H2B inh | E coli Lon inh | Keap1 TSA | E coli Lon conf | others
CCOC(=O)CNC(=O)COc1coc(CN2CCN(c3ccccc3F)CC2)cc1=O | – | – | · | – | – | – | · | ·
Cn1cccc1/C=C1\SC(=Nc2ccccc2)NC1=O | – | – | – | – | – | – | · | ·
CC(C)CN(C(=O)C1CCCC1)C1CCS(=O)(=O)C1 (stereo unspecified) | · | – | · | – | · | – | · | ·
Cc1oc2cc(O)ccc2c(=O)c1-c1nncn1-c1ccccc1 | 112.9 | 25.4 | 108.5 | – | – | 34.2 | – | 50.8 | Sypro dye melt=–
CS(=O)(=O)N1CCN(C(=O)c2cc(-c3cccs3)nc3ccccc23)CC1 | – | – | – | – | – | – | · | ·
COC(=O)c1ccccc1NC(=O)CCCOc1cc(=O)n(C)c2ccccc12 | · | · | · | · | · | – | · | ·
CC(C)(C)c1cc[n+](-c2nc([O-])sc2C=O)cc1 | – | – | – | – | – | – | · | ·
CCOc1cccc(C2C(C(=O)c3ccc(C)o3)=C(O)C(=O)N2c2nccs2)c1 (stereo unspecified) | 142.5 | 23.5 | 172.0 | – | 15.4 | 97.8 | – | 118.5
Cc1ccc(C2C3CN(C(C)C)CC=C3C(C#N)=C(N)C2(C#N)C#N)cc1 (stereo unspecified) | 109.1 | 22.8 | 89.1 | – | – | 35.6 | – | 47.8
Cc1cc(C)c[n+](-c2[nH]c(=O)sc2/C=N/NC([S-])=Nc2ccccc2)c1 | 117.1 | 26.0 | – | – | · | 69.5 | – | 75.7 | Sypro dye melt=–
CC(C)=CCC/C(C)=C/CNC(=O)C[C@H]1C[C@H](C(=O)N2CCOCC2)[C@@]2(CCC3CCCC3)c3[nH]c4cc(CCC(=O)N(C)C)ccc4c3CCN2C1=O | · | – | · | – | · | – | · | ·
CC(C)CCN1C(=O)c2cccc3c(N)ccc(c23)C1=O | 185.3 | 70.5 | · | 96.1 | 14.4 | + | – | 142.8
Cc1cc[n+](-c2[nH]c(=O)sc2/C=N/NC([S-])=Nc2ccccc2)cc1 | 115.9 | 31.7 | 58.7 | – | – | 63.3 | – | 53.4
O=C(O)c1cc(Nc2cc(Cl)c3nonc3c2[N+](=O)[O-])ccc1O | – | – | · | – | – | – | · | ·
CN=Cc1nc(-c2ccccc2)oc1O | – | – | – | – | – | – | · | ·
Nc1ccc2c3c(cccc13)C(=O)N(c1ccccc1)C2=O | · | 31.5 | 162.5 | – | · | + | – | +
O=C(C1=C(O)C(=O)N(c2nccs2)C1c1ccccc1)c1cc2ccccc2o1 (stereo unspecified) | 173.6 | 41.8 | 156.9 | – | – | + | – | 196.7
Cn1c(=O)c(N)c2c3c(c(Br)ccc31)C(=O)c1ccccc1-2 | + | 31.3 | 170.9 | 124.3 | 42.7 | + | – | +
COc1ccc(/C=N/N=C2/CC(C)(C)Cc3n[nH]c(=O)cc32)cc1 | 120.4 | 13.0 | 70.4 | – | – | 44.7 | – | 20.9
CN1CC=C2C(C#N)=C(N)C(C#N)(C#N)[C@H](c3ccoc3)[C@H]2C1 | 99.2 | 26.6 | 61.6 | – | 18.4 | 130.0 | – | 109.3
